Common to all, as to experiment: NCI-60 one-dose screen, 48 h (100 = growth as untreated, 0 = no growth, -100 = all killed)
Holding throughout (details): 10 µM unless noted

Assay [1] relates to HCT-15 colon.
Assay [2] has as its system HT29 colon.
Assay [3] has as its system SNB-75 CNS.
For assay [4], the system named is U251 CNS.
Assay [5] has as its system PC-3 prostate.
The subject of assay [6] is SK-MEL-5 melanoma.
Assay [7] has as its system UACC-62 melanoma.
For assay [8], the system named is LOX IMVI melanoma.
In assay [9] the test system is SK-MEL-28 melanoma.
Assay [10] relates to SNB-19 CNS.

The structures appear in SMILES notation. This is part of a sample that, as a whole, favours compounds with a hit. Of some 83,000 tested, about 20% had one in any assay.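 48-hour exposure, single concentration, 96-well plates; percent growth endpoint where 0 means no net growth. Active: below 10.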 Values without a mark were called inactive. The source made the active and inactive calls.

With `Cn1cc(-c2csc(-c3cn(CCCN4CCOCC4)c4ccc(F)cc34)n2)c2cccnc21`, the growth in assay [1] was 27.1%; in assay [2] it was 1.97% (active); in [3], 87.1%; in assay [4], 51.1%; in assay [5], 29.6%; in [6], 25.1%. The growth in assay [7] was 72.2%; in assay [8] it was 26.6%; in [9] it was 77.5%.

Take `Cc1cc(NCCCNc2ccnc3cc(Cl)ccc23)nc(Nc2ccc(C(=O)N3CCCCC3)cc2)n1`: the growth in assay [1] is 0.549% (active); in [2] it was -5.41% (active); in assay [3], 26.7%; in [4] it was -8.28% (active); in [5], 50.5%; in assay [6], -98.5% (active). For the same molecule, the figures for the growth in assay [7], in assay [8] and in assay [9] were -71.2% (active), -77.1% (active) and -71.2% (active), respectively.

As to `N=C(N)c1ccc(OCCSCCOc2ccc(C(=N)N)cc2)cc1`, the growth in assay [1] is 85.1%; in assay [2], 85.4%; in assay [3], 71.2%; in [4], 48%; in assay [5], 90.6%; in [6] it was 41.4%. For the same molecule, the growth in assay [7] is 67.4%; in [8], 90.5%; in assay [9], 92.2%.

With `COc1ccc(/C=C/C(c2cc(OC)c(OC)c(OC)c2)n2cncn2)cc1O` (stereo not given), the growth in assay [1] is 16.5%; in assay [2], 41%; in assay [3], 41%; in assay [4], 20.7%; in [5], 23.5%; in assay [6] it was 23.9%. Also, the growth in [7] is 37.5%; in [8], 50.9%; in assay [9] it was 59.1%.

As to `CC(C)C1C2=C(NCCN1C(=O)c1ccncc1)C(C)(C)N(Cc1ccccc1)C2=O` (stereo not given), the growth was 103% in [1]; 92.8% in assay [2]; 81.7% in [3]; 100% in [4]; 96.1% in [5]; 105% in assay [6]. The growth was 95.6% in assay [7], 95.5% in assay [8] and 114% in assay [9].

Take `CCOc1ccc(NC(=O)Nc2ccc(OCC)cc2)cc1`: the growth was 106% in [1]; 107% in [2]; 106% in assay [3]; 99.8% in assay [4]; 100% in assay [5]; 104% in [6]. Also, the growth in assay [7] is 105%; in [8], 98.3%; in assay [9], 101%.

As for `C/C=C1/CN(CCCCC)CC[C@H]1C(=O)c1cc2ccccc2[nH]1`, the growth is 87% in [1]; 75.7% in assay [2]; 76.4% in assay [3]; 98.1% in assay [4]; 85.8% in [5]; 87.9% in [6]. The growth is 95% in assay [7], 90.1% in [8] and 111% in assay [9].

In the case of `CC(C)(Sc1cc(C(C)(C)C)c(O)c(C(C)(C)C)c1)Sc1cc(C(C)(C)C)c(OC(=O)CCC(=O)O)c(C(C)(C)C)c1`, the growth in [1] is 22%; in assay [2], 24.2%; in [3], 94.2%; in [4], 34.4%; in assay [5], 35.5%; in [6], 50.1%. Besides, the growth in assay [7] is 6.79% (active); in assay [8] it was 56.1%; in assay [9] it was 54.1%.

Turning to `COc1c2c(cc3c1C(=O)N[C@@H]1[C@@H](O)[C@@H](O)[C@H](O)C[C@@H]31)OCCO2`, the growth in assay [1] was 102%; in [2], 106%; in assay [10], 102%; in assay [4], 100%; in assay [5] it was 97.7%; in assay [6], 99.1%. Besides, the growth in assay [7] was 96.7%; in [8], 101%; in [9], 106%.

`CS(=O)(=O)Nc1cc(-c2ccc3ncnc(Nc4ccc5c(cnn5Cc5ccccc5F)c4)c3c2)cnc1Cl`: the growth in [1] was 79.4%; in assay [2] it was 51%; in assay [10] it was 49.1%; in assay [4] it was 46.3%; in [5], 37.5%; in assay [6], 26.3%. Moreover, the growth was 19.4% in [7], 25.9% in assay [8] and 17.5% in [9].

For `COC(=O)c1nc(-c2ccccc2)oc1S(=O)(=O)N1CCCC(C)C1` (stereo not given), the growth was 37.2% in assay [1]; 56.3% in assay [2]; 91.5% in [10]; 90.8% in assay [4]; 71.6% in [5]; 85.2% in assay [6]. Further, the growth was 84.7% in assay [7], 61.6% in assay [8] and 84.9% in assay [9].

As for `c1ccc2cc(Cn3cc(CSc4nc5ccccc5s4)nn3)ccc2c1`, the growth in [1] was 107%; in [2], 95.7%; in assay [3] it was 101%; in [5], 93.1%; in assay [7], 84.8%; in assay [8] it was 98.8%. Moreover, the growth in [9] was 102%.

Consider `COc1ccc(C(=O)/C=C/c2ccccc2)cc1S(N)(=O)=O`, for which the growth was 44.1% in assay [1]; 63.6% in assay [2]; 40% in [10]; 26.2% in assay [4]; 74% in assay [5]; 88.2% in assay [6]. Moreover, the growth in [7] is 79.2%; in assay [8], 42%; in [9], 107%.

These data come from PubChem BioAssay (NCI).
